From PubChem BioAssay
Results with a measured potency or affinity are listed apart. Inconclusive results are not listed. Calls of active or inactive are those of the source. Unless noted, how the calls were made is not given here.

What was measured:
[1] = cytotoxicity in PAX8-dependent RMG-1 cells, dose response, cell-based, cherry-pick (AID 687029;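 active means signal drop whose fitted half-maximal concentration is at most twice the top valid dose, in every test run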;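 further: cells exposed to compound for 96 hours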)
[2] = cytotoxicity in IOSE-T80 ovarian epithelial cells, dose response, selectivity assay for PAX8 inhibitor project, cell-based, cherry-pick (AID 687032;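 active means fitted half-maximal concentration for viability loss no higher than twice the top valid dose, in every repeat run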;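 further: cells exposed to compound for 96 h before reading; 0% = neutral control wells and -100% = 2 µM mitoxantrone kill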)
[3] = inhibitors of CMV-promoter luciferase reporter, dose response, counter-screen for Pax8 inhibitor project, cell-based, HEK293, luminescence, dry powder (AID 743020;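 active means signal-lowering compounds whose fitted half-maximal concentration is at or below twice the top tested dose in every run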;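 further: HEK293 cells stably expressing the CMV luciferase reporter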)
[4] = non-specific cell cytotoxicity, dose response, cytotoxicity control for PAX8 inhibitor project, plate reader, dry powder samples (AID 743021)
[5] = IGROV1 ovarian cancer cell cytotoxicity, dose response, PAX8 inhibitor project, plate reader, dry powder samples (AID 743043);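 further: more negative means fewer viable cells or more cytotoxicity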
[6] = NIH:OVCAR-3 ovarian cancer cell cytotoxicity, dose response, PAX8 inhibitor project, plate reader, dry powder samples (AID 743044); conditions: max activity: at 35 µM, active compounds read low unless noted
[7] = IOSE-T80 ovarian epithelial cell cytotoxicity, dose response, cytotoxicity control for PAX8 inhibitor project, plate reader, dry powder samples (AID 743045);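 further: 0% = neutral control median and -100% = positive control median; more negative values mean more cell killing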
[8] = A2780 ovarian cancer cell cytotoxicity, dose response, cytotoxicity control, plate reader, dry powder samples (AID 743046);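 further: 0% = neutral control wells and -100% = cytotoxic reference compound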
[9] = cytotoxicity in OVCAR8 ovarian cancer cells, dose response, PAX8 project, cell-based, plate reader, dry powder samples (AID 743197)

Measured: max activity

C[C@H](CO)N1C[C@H](C)[C@@H](CN(C)Cc2ccc(Cl)c(Cl)c2)OCCCC[C@H](C)Oc2ccc(NC(=O)Nc3ccccc3)cc2C1=O
inactive: [1] | [2] | [3] | [4] | [5] | [6] -26.8% [at 0.26 µM, active compounds read low] | [7] | [8] | [9]

C[C@@H]1CCCCO[C@H](CN(C)C(=O)Nc2ccc(C(F)(F)F)cc2)[C@@H](C)CN([C@@H](C)CO)C(=O)c2cc(NS(=O)(=O)c3cccs3)ccc2O1
inactive: [1] | [2] | [3] | [4] | [5] | [6] -19.5% [at 4.2 µM, active compounds read low] | [7] | [8] | [9]

C[C@@H]1CCCCO[C@H](CN(C)S(=O)(=O)c2ccc(Cl)cc2)[C@@H](C)CN([C@@H](C)CO)C(=O)c2cc(NC(=O)Nc3ccc(C(F)(F)F)cc3)ccc2O1
inactive: [1] | [2] | [3] | [4] | [5] | [6] 9.63% [at 2.1 µM, active compounds read low] | [7] | [8] | [9]

Cc1ccc(S(=O)(=O)Nc2ccc3c(c2)C(=O)N([C@@H](C)CO)C[C@@H](C)[C@@H](CN(C)Cc2ccc(C(F)(F)F)cc2)OCCCC[C@@H](C)O3)cc1
inactive: [1] | [2] | [3] | [4] | [5] | [6] -26.4% [at 8 µM, active compounds read low] | [7] | [8] | [9]

Cc1ccc(S(=O)(=O)Nc2ccc3c(c2)C(=O)N([C@@H](C)CO)C[C@@H](C)[C@@H](CN(C)Cc2ccc(C(F)(F)F)cc2)OCCCC[C@H](C)O3)cc1
inactive: [1] | [2] | [3] | [4] | [5] | [6] -14.9% [at 2.1 µM, active compounds read low] | [7] | [8] | [9]

C[C@H]1CCCCO[C@@H](CN(C)C)[C@@H](C)CN([C@@H](C)CO)C(=O)c2cc(NC(=O)Nc3ccc(C(F)(F)F)cc3)ccc2O1
inactive: [1] | [2] | [3] | [4] | [5] | [6] -16.2% [at 8 µM, active compounds read low] | [7] | [8] | [9]

C[C@@H]1CN([C@@H](C)CO)C(=O)Cc2cc(NC(=O)C3CC3)ccc2O[C@H]1CN(C)Cc1ccc(-c2ccccc2)cc1
inactive: [1] | [2] | [3] | [4] | [5] | [6] 11.5% [at 0.26 µM, active compounds read low] | [7] | [8] | [9]

Cc1ccc(S(=O)(=O)Nc2ccc3c(c2)CC(=O)N([C@H](C)CO)C[C@H](C)[C@@H](CN(C)Cc2ccc(Cl)c(Cl)c2)O3)cc1
inactive: [1] | [2] | [3] | [4] | [5] | [6] 29.2% [at 0.26 µM, active compounds read low] | [7] | [8] | [9]

O=C(C[C@@H]1C[C@H]2c3cc(NC(=O)Nc4ccc(C(F)(F)F)cc4)ccc3O[C@H]2[C@H](CO)O1)NCCc1ccccc1
inactive: [1] | [2] | [3] | [4] | [5] | [6] 13% | [7] | [8] | [9]

COc1ccc(S(=O)(=O)N2CCCCN3[C@H](C2)[C@H](c2ccc(C#CC(C)C)cc2)[C@@H]3CO)cc1
inactive: [1] | [2] | [3] | [4] | [5] | [6] -13.1% [at 8 µM, active compounds read low] | [7] | [8] | [9]

C[C@H]1CN([C@@H](C)CO)C(=O)c2c(c3ccccc3n2C)-c2ccccc2CO[C@@H]1CN(C)Cc1ccc(-c2ccccc2)cc1
inactive: [1] | [2] | [3] | [4] | [5] | [6] 59% [at 30 µM, active compounds read low] | [7] | [8] | [9]

C[C@@H]1CCCCO[C@H](CN(C)C(=O)C2CCCCC2)[C@@H](C)CN([C@@H](C)CO)C(=O)c2cc(NC(=O)Nc3ccccc3)ccc2O1
inactive: [1] | [2] | [3] | [4] | [5] | [6] 37.9% [at 1 µM, active compounds read low] | [7] | [8] | [9]

COc1ccc(S(=O)(=O)Nc2ccc3c(c2)C(=O)N([C@@H](C)CO)C[C@H](C)[C@H](CN(C)Cc2ccc(C(F)(F)F)cc2)OCCCC[C@@H](C)O3)cc1
inactive: [1] | [2] | [3] | [4] | [5] | [6] 26.1% | [7] | [8] | [9]

CCCC#Cc1ccc([C@@H]2[C@H]3CN(S(=O)(=O)c4ccccc4F)CCCCN3[C@H]2CO)cc1
inactive: [1] | [2] | [3] | [4] | [5] | [6] 36.9% [at 8 µM, active compounds read low] | [7] | [8] | [9]

Cc1ccc(S(=O)(=O)N(C)C[C@H]2Oc3ccc(NC(=O)Cc4ccccc4)cc3C(=O)N([C@H](C)CO)C[C@@H]2C)cc1
inactive: [1] | [2] | [3] | [4] | [5] | [6] 7.17% [at 8 µM, active compounds read low] | [7] | [8] | [9]

C[C@@H]1CCCCO[C@@H](CN(C)Cc2ccc(C(F)(F)F)cc2)[C@H](C)CN([C@H](C)CO)C(=O)c2cc(NC(=O)Cc3ccccc3)ccc2O1
inactive: [1] | [2] | [3] | [4] | [5] | [6] -36.2% | [7] | [8] | [9]

COc1ccccc1-c1ccc2c(c1)O[C@H](CN(C)Cc1ccc3c(c1)OCO3)[C@H](C)CN([C@@H](C)CO)S2(=O)=O
inactive: [1] | [2] | [3] | [4] | [5] | [6] 20.4% [at 4.2 µM, active compounds read low] | [7] | [8] | [9]

C[C@H](CO)N1C[C@H](C)[C@H](CN(C)Cc2ccc(Cl)c(Cl)c2)OCCCC[C@H](C)Oc2ccc(NC(=O)NC3CCCCC3)cc2C1=O
inactive: [1] | [2] | [3] | [4] | [5] | [6] -2.95% | [7] | [8] | [9]

Cc1ccc(S(=O)(=O)Nc2ccc3c(c2)C(=O)N([C@H](C)CO)C[C@H](C)[C@H](CN(C)C(=O)c2ccccc2)OCCCC[C@H](C)O3)cc1
inactive: [1] | [2] | [3] | [4] | [5] | [6] -23.6% | [7] | [8] | [9]

COc1cccc(-c2ccc3c(c2)[C@@H]2[C@@H](CCN2C(=O)NC2CCCCC2)[C@H](CO)N3C)c1
inactive: [1] | [2] | [3] | [4] | [5] | [6] -16.7% [at 2.1 µM, active compounds read low] | [7] | [8] | [9]

C[C@H](CO)N1C[C@H](C)[C@@H](CN(C)Cc2ccc(C(F)(F)F)cc2)Oc2ccc(NS(=O)(=O)c3ccc(F)cc3)cc2CC1=O
inactive: [1] | [2] | [3] | [4] | [5] | [6] 24.7% [at 16 µM, active compounds read low] | [7] | [8] | [9]

C[C@H](CO)N1C[C@H](C)[C@H](CN(C)C(=O)NC2CCCCC2)Oc2cc(C#Cc3ccc(F)cc3)ccc2S1(=O)=O
inactive: [1] | [2] | [3] | [4] | [5] | [6] -20.7% | [7] | [8] | [9]

C[C@@H]1CCCCO[C@H](CN(C)Cc2ccc(C(F)(F)F)cc2)[C@H](C)CN([C@H](C)CO)C(=O)c2cc(NC(=O)Nc3ccc(F)cc3)ccc2O1
inactive: [1] | [2] | [3] | [4] | [5] | [6] 10.2% [at 1 µM, active compounds read low] | [7] | [8] | [9]

CCCC(=O)Nc1ccc2c(c1)C(=O)N(C)C[C@@H](OC)[C@H](C)CN(Cc1ccc(-c3ccccn3)cc1)[C@H](C)CO2
inactive: [1] | [2] | [3] | [4] | [5] | [6] 8.7% [at 0.5 µM, active compounds read low] | [7] | [8] | [9]

C[C@@H]1CCCCO[C@@H](CN(C)C(=O)C2CCCCC2)[C@H](C)CN([C@H](C)CO)C(=O)c2cc(NC(=O)Nc3ccc(F)cc3)ccc2O1
inactive: [1] | [2] | [3] | [4] | [5] | [6] -21.5% | [7] | [8] | [9]

CN1c2ccc(C#Cc3cccnc3)cc2[C@@H]2[C@@H](CCN2C(=O)Cc2cccnc2)[C@@H]1CO
inactive: [1] | [2] | [3] | [4] | [5] | [6] 17.5% [at 16 µM, active compounds read low] | [7] | [8] | [9]

C[C@H](CO)N1C[C@H](C)[C@H](CN(C)C(=O)NC2CCCCC2)OCCCC[C@H](C)Oc2ccc(NC(=O)Nc3ccc(C(F)(F)F)cc3)cc2C1=O
inactive: [1] | [2] | [3] | [4] | [5] | [6] 11.8% [at 2.1 µM, active compounds read low] | [7] | [8] | [9]
